Screening data deposited in PubChem by National Center for Advancing Translational Sciences (NCATS).
A selection: hits, their analogues and other compounds. The true share with any hit is near 8%.
ELG1 DNA repair: blocks ELG1-dependent DNA repair in HEK293T cells; HEK293T ELG1-luciferase reporter, luminescence, 16 h; DNA damage induced by 5-fluorouridine; Potency, µM (highest dose often 46.1 µM), for inactives: at the top dose activity change, negative = inhibition, actives largely listed as inhibitors; actives 2.3% (n = 330,000); AID 504467; note: potency is the fitted concentration of half-maximal effect; nearly all actives have a fitted effect of over 55% in size
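Reporter activity after DNA damage by 5-fluorouridine is monitored. Compound-treated cells incubate 16 hr at 37 °C, then ONE-Glo is added for 30 min before luminescence reading.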
Coupling enz: coupling enzyme interference in Giardia aldolase counter-screen; coupling enzyme system counterscreen, AmpLite Red fluorescence; activity change, negative = inhibition, % at 58.2 µM, hits read low; actives 0.67% (n = 290,000); AID 2472; in the data active = activity change below about -30%
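Activity here indicates interference with the coupling reaction, not aldolase inhibition. Compounds at 57.5 uM final met coupling enzymes for 10 min at RT; substrate and AmpLite Red detection followed, with a 525/598 nm fluorescence read after 20 min.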
RORgamma inh: inhibitors of mouse ROR gamma transcriptional activity. P51450. Drosophila S2 Gal4-RORgamma UAS-luciferase reporter, 20 h. Potency, µM (top dose mostly 53.6 µM), for the others: top-dose activity change, negative = inhibition, usual class: inhibitors. actives 5.4% (n = 310,000). AID 2551; note: potency is the fitted concentration of half-maximal effect; nearly all actives have a fitted effect of over 60% in size
Target sequence (P51450 whole entry, looked up, the tested form may be a part): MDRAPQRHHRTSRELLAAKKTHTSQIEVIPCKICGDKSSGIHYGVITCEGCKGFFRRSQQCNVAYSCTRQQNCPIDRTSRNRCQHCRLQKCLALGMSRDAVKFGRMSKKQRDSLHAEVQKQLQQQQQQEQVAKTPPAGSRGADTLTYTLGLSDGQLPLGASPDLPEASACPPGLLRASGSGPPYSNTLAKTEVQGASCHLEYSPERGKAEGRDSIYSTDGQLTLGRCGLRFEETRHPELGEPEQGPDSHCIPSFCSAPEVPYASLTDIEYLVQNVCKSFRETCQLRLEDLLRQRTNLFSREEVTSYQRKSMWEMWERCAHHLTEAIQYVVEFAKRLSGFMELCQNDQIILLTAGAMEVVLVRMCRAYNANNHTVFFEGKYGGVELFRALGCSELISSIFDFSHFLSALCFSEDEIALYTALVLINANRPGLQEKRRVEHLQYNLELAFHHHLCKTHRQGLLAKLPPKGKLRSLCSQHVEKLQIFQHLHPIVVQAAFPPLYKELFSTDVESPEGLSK
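Drosophila S2 cells stably expressing Gal4-DBD/mouse RORγ fusion under metallothionein promoter plus UAS-luciferase; compound 1 h, then 700 uM CuSO4 induction for 20 h at ambient temperature; inhibition read as reduced luminescence.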
TSHR antagonist: human thyrotropin receptor antagonism; P16473; actives 0.2% (n = 330,000); activity change, negative = inhibition, % at 11.5 µM; TSHR-expressing cells, TSH-stimulated cAMP HTRF, 2 h; active compounds read low;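 active = activity change below a set negative limit, meaning inhibition stronger than a set level, cut at about -70% in these data; inconclusive = activity change between two set negative limits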
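TSHR-expressing cells, 200/well, pre-treated with compound, then stimulated with EC80 TSH (4nM final) for 2 hours at 37 deg C. cAMP measured by competitive HTRF: anti-cAMP cryptate antibody in lysis buffer plus cAMP-d2, read after 30 minutes at room temperature.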
Gal4-VP16 FLuc: Gal4-VP16 reporter inhibition counter-screen; Drosophila S2 Gal4-VP16 UAS-luciferase, luminescence, 20 h; Potency, µM (doses to about 53.6 µM), for inactives: top-dose activity, negative = inhibition, most hits filed as inhibitors; actives 3.5% (n = 310,000);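 note: Gal4-VP16 expression switched on by copper sulfate through the metallothionein promoter; potency is the fitted concentration of half-maximal effect; nearly all actives have a fitted effect of over 50% in size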
The depositor's hits bear a star; u = inconclusive; x = not tested or not shown; [ ] = remark or other dose. Unless noted, calls come from the whole dose curve; as a rule, active = well fitted curve in the direction sought with a large enough effect; inconclusive = small, poorly fitted or top-dose-only effect, or another doubt; inactive = no such curve, though single readings can be large; an effect the other way counts as inactive or inconclusive. % is set by controls: 0 for no effect and ±100 for the full control effect.

SMILES	ELG1 DNA repair	Coupling enz	RORgamma inh	TSHR antagonist	Gal4-VP16 FLuc
CC(C)(C)NC(=S)Nc1ccc(Br)cc1	24.0%	6.8	2µM*	9.2	-84.4%
Cn1c(O)c(N=NC(=O)c2cccc(S(=O)(=O)N3CCCCC3)c2)c2ccccc21	18.4µM*	1.8	-1.4%	-8.3	-13.7%
CC1CCC(NC(=O)c2nc(Cn3ccc([N+](=O)[O-])n3)no2)CC1 (stereo not drawn)	-14.0%	2.0	39.1%	7.0	5.7%
O=C(NCC1CCCO1)/C(=C/c1cn(-c2ccccc2)nc1-c1cccnc1)NC(=O)c1ccccc1 (stereo not drawn)	20.6µM*	3.1	-0.7%	-1.1	8.6%
COc1cccc(OCc2cc(C(=O)N3CCC(c4ccncc4)CC3)no2)c1	u	2.0	-32.5%	-35.9	u
CCOc1ccc(C(=O)COC(=O)c2cccc(-n3cnnn3)c2)cc1	u	x	u	-6.0	0.1%
COc1ccc(-c2cn3c(n2)CCC3)cc1	u	2.7	u	-2.6	-1.9%
CCCn1nc(C(=O)Nc2cccc(C(=O)OC)c2)c2ccccc2c1=O	23.1µM*	2.6	3.1%	-15.5	-9.3%
CCNc1ccc(C(=O)OCC)cc1NC(=O)c1cccc(S(=O)(=O)N(C)c2ccccc2)c1	7.31µM*	-0.6	-1.5%	-0.2	2.6%
CCOc1ccc(NC(=O)Cn2sc3nc(C)cc(C)c3c2=O)cc1	1.1%	-0.7	u	-7.1	11.2µM*
Cc1[nH]n(-c2ccccc2)c(=O)c1/C=N/N(C)c1ccccc1	6.9%	-5.9	7.94µM*	-1.9	u
C=CCn1c(-c2csc3ccccc23)n[nH]c1=S	-6.3%	0.1	3.55µM*	-22.6	6.31µM*
O=C(CSc1nc(N2CCOCC2)nc(N2CCOCC2)n1)Nc1cccc(C(F)(F)F)c1	-1.3%	2.8	-2.7%	-3.8	0.7%
Cn1[nH]c(-c2ccccc2)c(/C=N/O)c1=O	-21.8%	1.9	3.55µM*	5.8	0.891µM*
c1ccc(-c2ccc(-c3nc(-c4ccccn4)no3)cc2)cc1	u	-5.6	2.51µM*	-39.2	1.41µM*
O=C1C=C(c2ccoc2)N2CCC[C@H]2C1	u	x	x	-12.7	x
COc1ccc2[nH]c(C)c(CCN(Cc3cccs3)C(=S)Nc3ccccc3)c2c1	u	-23.8	1.78µM*	10.0	-21.6%
N#Cc1cccc(NC(=O)N2CCCC3(CCN(C(=O)c4cc(C(F)(F)F)cc(C(F)(F)F)c4)CC3)C2)c1	x	-8.0	18.4%	x	0.5%
CC(C)c1ccc(N(CC(=O)NC2CCCC2)C(=O)CCC(=O)Nc2ccccn2)cc1	-3.2%	-0.3	-3.1%	-8.1	-3.3%
CS(=O)(=O)Nc1ccc(C2=NN(C(=O)c3ccccc3)C(c3cccs3)C2)cc1 (stereo not drawn)	u	-2.3	-25.1%	-8.9	12.7%
O=C(N/N=C/c1cn(-c2ccccc2)nc1-c1cccs1)c1ccc(Cl)cc1	u	0.5	2.51µM*	-7.1	5.01µM*
CC(C)c1ccc(/C=N/Nc2cc(N3CCOCC3)nc(N3CCOCC3)n2)cc1	u	-3.4	u	-12.8	-3.4%
Cc1ccc2sc(-c3ccc(NC(=O)CCN4C(=O)c5ccccc5C4=O)cc3)nc2c1	u	2.7	1.12µM*	21.6	u
CCOC(=O)C(C)NC(=O)c1cn(-c2ccc(OC)cc2)c(=O)c2ccccc12 (stereo not drawn)	0.9%	4.7	12.6%	15.6	-6.9%
CO[C@H]1COC(=O)CCC[C@H](C)[C@@H](OC)COC(=O)C/C=C\[C@@H]1C	x	1.4	1.9%[10 µM]	x	-2.7%[10 µM]
SMILES	ELG1 DNA repair	Coupling enz	RORgamma inh	TSHR antagonist	Gal4-VP16 FLuc
N#CC1=C(N)Oc2c(oc(CO)cc2=O)C1c1ccccc1[N+](=O)[O-] (stereo not drawn)	-13.9%	-0.1	-25.0%	-6.0	-10.5%
COc1cccc(NC(=S)NNC(=O)c2c([N+](=O)[O-])c(C)nn2C)c1	7.7%	3.1	2.51µM*	0.5	u
COc1ccc(-c2c(-c3ccc(OCC(=O)NN)cc3O)n[nH]c2C)cc1OC	u	-1.7	-26.9%	-3.7	1.9%
O=C(CCC(=O)Nc1ccc(F)cc1)N/N=C/c1cccc(Br)c1	-7.0%	-30.6*	42.9%	-0.9	14.9%
O=C(c1ccccc1)c1ccc(-c2ccc(O)cc2)cc1	u	0.2	3.55µM*	-16.9	17.8µM*
C=CCN(CC=C)C(=S)NC(=O)c1ccc(C)c(Br)c1	-5.7%	-2.1	0.282µM*	-9.2	0.126µM*
O=C1/C(=C/c2ccncc2)SC(=S)N1Nc1ccccc1	-16.8%	-5.2	u	19.6	u
O=C(N/N=C1\CC(c2ccccc2)Oc2ccccc21)c1ccc(O)cc1 (stereo not drawn)	18.3µM*	-3.7	-38.1%	6.9	u
CCc1ccc(CN(C)Cc2nc(COc3ccccc3)no2)nc1	7.9%	-0.9	12.6µM*	-6.9	6.1%
NC(=O)CNC(=O)C1CCN(S(=O)(=O)c2ccc(-n3cnnn3)cc2)CC1	18.1%	1.1	-0.3%	-2.1	-11.1%
COc1cccc(-n2nnnc2SCC(=O)Nc2ccc3c(c2)OCCO3)c1	-1.0%	-2.5	u	-1.0	-22.0%
COc1ccccc1NC(=O)Nc1nc(-c2cccnc2)nc2ccccc12	x	4.2	-0.5%	x	-6.0%
Cc1c2n(c3ccccc13)CCN(C)C2	9.9%	x	x	0.1	x
Clc1cccc(Cl)c1/C=C/c1nc2ccccc2[nH]1	u	0.7	11.2µM*	18.7	u
COc1cc(NC(=O)COc2cccc3c2OC(C)(C)C3)cc(OC)c1OC	12.6µM*	x	x	-22.1	x
CCc1nnc(NC(=O)c2nc(S(=O)(=O)Cc3ccccc3)ncc2Cl)s1	u	x	11.2µM*	-26.7	8.91µM*
Cc1ccc(S(=O)(=O)/N=C2\C=C(Nc3cccc(C(=O)O)c3)C(=O)c3ccccc32)cc1	23.1µM*	-46.6*	15.8µM*	-42.1	u
CCN(CC)c1ccc2c(Cl)c(Br)c(=O)oc2c1	u	1.0	u	-21.7	3.98µM*
COc1ccc(Nc2ccnc3ccccc23)cc1	16.4µM*	-1.2	7.2%	11.5	-4.7%
COc1ccccc1NS(=O)(=O)c1cccc(C(=O)N(C)Cc2cccs2)c1	4.5%	x	24.8%	-17.8	4.0%
Cc1ccc(S(=O)(=O)CC(=O)Nc2ccccn2)cc1	-6.1%	0.6	-13.7%	2.3	3.2%
CC(C)(C)OC(=O)NCc1ccc(NC(=O)c2nc[nH]c2C(=O)N[C@@H](Cc2ccccc2)C(=O)OCc2ccccc2)cc1	u	-3.6	7.08µM*	7.8	u
CCCCC(=O)NC(c1ccc(C(C)C)cc1)c1ccc2cccnc2c1O (stereo not drawn)	u	4.9	2.51µM*	-9.2	2.82µM*
COc1cc(SC)ccc1C(=O)OCC(=O)N1CCN(C(C)=O)CC1	5.9%	x	x	-2.3	x
Cc1ccc(CSC2=NCCN2S(=O)(=O)c2ccc(F)cc2)cc1	21.2%	x	21.6%	-11.4	2.3%
O=C(Cc1ccccc1)Nc1cc(C(=O)c2ccccc2)ccc1N1CCOCC1	25.9µM*	0.2	-1.0%	-1.0	8.4%
NC(=O)[C@@H]1CCCN1C(=O)C(Cc1cnc[nH]1)NC(=O)C1CCC(=O)N1 (stereo partly drawn)	x	3.1	16.0%	x	-17.5%
Nc1cc(-c2ccc(Br)cc2)[nH]n1	13µM*	-1.4	13.4%	7.7	u
